# Reference: the supplement of paper PMC11026393
# Tested on: H1299
# Experiment: difference in mean normalized H2B-mRuby nuclear fluorescence intensity relative to DMSO control (normalized intensity difference (DMSO = 0)); higher = stronger increase in transgene reporter fluorescence
# Conditions: 24 h
# Description: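 Cancer cell lines stably expressing H2B-mRuby2 from a lentiviral PGK promoter were treated with each drug for 24 h and imaged on a Leica DMI8 (ex 541-551 / em 565-605 nm). Nuclei were segmented in CellProfiler. The value is the difference in mean per-nucleus normalized H2B-mRuby intensity versus DMSO-treated cells (about 3 repeats x 4 fields). Doxorubicin is itself fluorescent. Dasatinib is in nM.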
structure (smiles),measurement,setting,value
O=C(Nc1ccc2[nH]nc(-c3ccncc3)c2c1)[C@@H]1CCN(CC(=O)N2CCN(c3ccc(-c4ncccn4)cc3)CC2)C1 (concentration unit: uM),difference,concentration: 0.05,-0.0926
same,difference,concentration: 0.1,-0.0835
same,difference,concentration: 0.25,-0.13
same,difference,concentration: 1,-0.131
same,difference,concentration: 5,-0.0355
COc1cc(Nc2c(C#N)cnc3cc(OCCCN4CCN(C)CC4)c(OC)cc23)c(Cl)cc1Cl (concentration unit: uM),difference,concentration: 0.25,-0.202
same,difference,concentration: 1,-0.134
same,difference,concentration: 2.5,-0.0971
same,difference,concentration: 5,-0.166
same,difference,concentration: 20,-0.0502
COc1cc2ncnc(Nc3ccc(F)c(Cl)c3)c2cc1OCCCN1CCOCC1 (concentration unit: uM),difference,concentration: 1,-0.0187
same,difference,concentration: 2.5,0.0302
same,difference,concentration: 5,-0.00342
same,difference,concentration: 10,0.0329
same,difference,concentration: 20,0.0679
N#CC[C@H](C1CCCC1)n1cc(-c2ncnc3[nH]ccc23)cn1 (concentration unit: uM),difference,concentration: 1,0.0876
same,difference,concentration: 2.5,-0.0462
same,difference,concentration: 5,-0.0185
same,difference,concentration: 10,-0.0963
same,difference,concentration: 25,0.115
C[C@@H]1C[C@H](N)C[C@H](c2ccncc2NC(=O)c2ccc(F)c(-c3c(F)cccc3F)n2)C1,difference,concentration: 1,0.00842
same,difference,concentration: 2.5,0.0956
same,difference,concentration: 5,0.0409
same,difference,concentration: 10,0.137
same,difference,concentration: 25,0.227
Cc1[nH]c2ccccc2c1CCNCc1ccc(/C=C/C(=O)NO)cc1 (concentration unit: nM),difference,concentration: 10,0.43
same,difference,concentration: 25,0.738
same,difference,concentration: 50,0.733
same,difference,concentration: 100,0.864
same,difference,concentration: 250,0.886
same,difference,concentration: 500,0.923
Cc1nc(Nc2ncc(C(=O)Nc3c(C)cccc3Cl)s2)cc(N2CCN(CCO)CC2)n1 (concentration unit: nM),difference,concentration: 25,-0.00395
same,difference,concentration: 100,0.0114
same,difference,concentration: 250,0.0693
same,difference,concentration: 1000,0.167
same,difference,concentration: 2500,0.163
COC(=O)c1ccc([C@H]2c3[nH]c4ccccc4c3C[C@H](C(=O)OC)N2C(=O)CCl)cc1 (concentration unit: nM),difference,concentration: 25,0.0419
same,difference,concentration: 100,0.0844
same,difference,concentration: 250,0.00407
same,difference,concentration: 500,0.231
same,difference,concentration: 1000,0.121
